From PubChem BioAssay AID1159580 (chemical genetic matrix, 2015)
In all, about 5,500 compounds went through this assay and about 2,000 (36%) were called active. Not shown: some 18% with an inconclusive outcome. The list shows a part of the results. Unmarked numbers belong to inactive results. Cut-off read from the data, not from the text of the source: active = normalized growth mostly below about 0.91 (no sharp cut-off); inconclusive = no clear call, values can overlap the other calls; inactive = mostly above about 0.92.

Test: chemical genetic growth profiling, strain panel (AID 1159580);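 note: tested at 20 µM; growth read once vehicle control cultures reached saturation at 30 °C; 1 = growth at the plate median or of vehicle wells; lower values mean less growth of the strain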
Details: S. cerevisiae deletion strains, growth OD
[1] = locus YBR229C, strain ROT2, hits give low values
[2] = locus YDL101C, strain DUN1, hits give low values
[3] = locus YDR150W, strain NUM1, hits give low values
[4] = locus YEL061C, strain CIN8, hits give low values
[5] = locus YGR078C, strain PAC10, hits give low values
[6] = locus YGR229C, strain SMI1, hits give low values
[7] = locus YHR030C, strain SLT2, hits give low values
[8] = locus YHR087W, strain rtc3, hits give low values
[9] = locus YJR043C, strain POL32, hits give low values
[10] = locus YJR075W, strain HOC1, hits give low values
[11] = locus YKL190W, strain CNB1, hits give low values
[12] = locus YLR039C, strain RIC1, hits give low values
[13] = locus YLR058C, strain SHM2 (second series), hits give low values
[14] = locus YLR085C, strain ARP6, hits give low values
[15] = locus YLR262C, strain YPT6, hits give low values
[16] = locus YML094W, strain GIM5, hits give low values
[17] = locus YMR219W, strain ESC1, hits give low values
[18] = locus YMR263W, strain SAP30, hits give low values
[19] = locus YNL153C, strain GIM3, hits give low values
[20] = locus YNL298W, strain CLA4 (second series), hits give low values
[21] = locus YNL322C, strain KRE1, hits give low values
[22] = locus YNR030W, strain Alg12, hits give low values
[23] = locus YPL055C, strain LGE1, hits give low values
[24] = locus YPL241C, strain CIN2, hits give low values
[25] = locus YPR135W, strain CTF4, hits give low values

SMILES: Cc1ccc2cc(NC(=O)c3ccco3)ccc2n1
- normalized growth (locus YAL013W, strain DEP1, hits give low values): 0.987
- normalized growth [1]: 0.998
- normalized growth (locus YCL061C, strain MRC1, hits give low values): 0.991
- normalized growth [2]: 1.02
- normalized growth [3]: 0.901
- normalized growth [4]: 0.895 (active)
- normalized growth [5]: 0.989
- normalized growth [6]: 0.989
- normalized growth [7]: 0.309 (active)
- normalized growth [8]: 1.01
- normalized growth [9]: 0.998
- normalized growth [10]: 0.994
- normalized growth [11]: 0.9 (active)
- normalized growth [12]: 0.972
- normalized growth [13]: 1.01
- normalized growth [14]: 0.286 (active)
- normalized growth [15]: 1.01
- normalized growth [16]: 0.96
- normalized growth [17]: 1
- normalized growth [18]: 0.938
- normalized growth (locus YMR307W, strain GAS1, hits give low values): 0.518 (active)
- normalized growth (locus YNL128W, strain TEP1, hits give low values): 0.962
- normalized growth [19]: 1
- normalized growth [20]: 0.807 (active)
- normalized growth [21]: 1.01
- normalized growth [22]: 0.841 (active)
- normalized growth [23]: 0.92
- normalized growth [24]: 0.804 (active)
- normalized growth [25]: 0.385 (active)

SMILES: N#Cc1ccc(NC(=O)Nc2cccc3ccccc23)cc1
- normalized growth (locus YAR019C, strain CDC15, hits give low values): 0.965
- normalized growth (locus YBL105C, strain PKC1, hits give low values): 0.974
- normalized growth (locus YBR135W, strain CKS1, hits give low values): 0.96
- normalized growth (locus YBR136W, strain MEC1, hits give low values): 0.971
- normalized growth (locus YBR160W, strain CDC28, hits give low values): 0.96
- normalized growth (locus YDL017W, strain CDC7, hits give low values): 0.974
- normalized growth (locus YDL028C, strain MPS1, hits give low values): 0.971
- normalized growth [2]: 0.992
- normalized growth (locus YDL108W, strain KIN28, hits give low values): 0.958
- normalized growth (locus YDL132W, strain cdc53, hits give low values): 0.972
- normalized growth (locus YDL214C, strain PRR2, hits give low values): 0.928
- normalized growth (locus YDR052C, strain DBF4, hits give low values): 0.995
- normalized growth (locus YDR054C, strain cdc34, hits give low values): 0.957
- normalized growth (locus YDR226W, strain ADK1, hits give low values): 0.985
- normalized growth (locus YDR477W, strain SNF1, hits give low values): 0.926
- normalized growth (locus YER123W, strain YCK3, hits give low values): 0.919
- normalized growth (locus YER133W, strain GLC7, hits give low values): 0.955
- normalized growth (locus YFL009W, strain cdc4, hits give low values): 0.967
- normalized growth (locus YFL029C, strain CAK1, hits give low values): 0.968
- normalized growth (locus YFR003C, strain YPI1, hits give low values): 0.968
- normalized growth (locus YFR019W, strain FAB1, hits give low values): 0.932
- normalized growth (locus YFR028C, strain CDC14, hits give low values): 0.958
- normalized growth (locus YGR040W, strain KSS1, hits give low values): 0.921
- normalized growth (locus YGR052W, strain FMP48, hits give low values): 0.979
- normalized growth (locus YGR092W, strain DBF2, hits give low values): 0.923
- normalized growth [7]: 0.938
- normalized growth (locus YHR079C, strain IRE1, hits give low values): 0.924
- normalized growth (locus YHR082C, strain KSP1, hits give low values): 0.986
- normalized growth (locus YHR205W, strain SCH9, hits give low values): 0.89
- normalized growth (locus YIL147C, strain SLN1, hits give low values): 0.963
- normalized growth (locus YJL095W, strain BCK1, hits give low values): 0.962
- normalized growth (locus YJL128C, strain PBS2, hits give low values): 0.955
- normalized growth (locus YJL157C, strain FAR1, hits give low values): 0.929
- normalized growth (locus YJR016C, strain ILV3, hits give low values): 0.966
- normalized growth (locus YJR066W, strain TOR1 (second series), hits give low values): 0.903
- normalized growth (locus YJR066W, strain TOR1, hits give low values): 0.972
- normalized growth (locus YKL048C, strain ELM1, hits give low values): 0.949
- normalized growth (locus YKL067W, strain YNK1, hits give low values): 0.941
- normalized growth (locus YKL101W, strain HSL1, hits give low values): 0.916
- normalized growth (locus YKL193C, strain SDS22, hits give low values): 0.963
- normalized growth (locus YKL203C, strain TOR2, hits give low values): 0.998
- normalized growth (locus YLR113W, strain HOG1, hits give low values): 0.832 (active)
- normalized growth (locus YLR133W, strain CKI1, hits give low values): 0.913
- normalized growth (locus YLR403W, strain SFP1, hits give low values): 0.892
- normalized growth (locus YML070W, strain DAK1, hits give low values): 0.901
- normalized growth (locus YMR001C, strain CDC5, hits give low values): 0.967
- normalized growth (locus YMR205C, strain PFK2 (second series), hits give low values): 0.939
- normalized growth (locus YMR277W, strain FCP1, hits give low values): 0.966
- normalized growth (locus YNL006W, strain LST8, hits give low values): 0.978
- normalized growth (locus YNL020C, strain ARK1, hits give low values): 0.917
- normalized growth (locus YNL161W, strain CBK1, hits give low values): 0.963
- normalized growth (locus YNL183C, strain NPR1, hits give low values): 0.943
- normalized growth (locus YNL207W, strain RIO2, hits give low values): 0.968
- normalized growth (locus YNL222W, strain SSU72, hits give low values): 0.967
- normalized growth (locus YNL307C, strain MCK1 (second series), hits give low values): 0.925
- normalized growth (locus YOL078W, strain AVO1, hits give low values): 0.972
- normalized growth (locus YOL136C, strain PFK27, hits give low values): 0.91
- normalized growth (locus YOR061W, strain CKA2, hits give low values): 0.929
- normalized growth (locus YOR119C, strain RIO1, hits give low values): 0.966
- normalized growth (locus YOR231W, strain MKK1, hits give low values): 0.887
- normalized growth (locus YOR329C, strain SCD5, hits give low values): 0.976
- normalized growth (locus YPL031C, strain PHO85, hits give low values): 0.92
- normalized growth (locus YPL153C, strain RAD53, hits give low values): 0.925
- normalized growth (locus YPL204W, strain HRR25, hits give low values): 0.909
- normalized growth (locus YPL209C, strain IPL1, hits give low values): 0.967
- normalized growth (locus YPL256C, strain CLN2, hits give low values): 0.872
- normalized growth (locus YPR025C, strain CCL1, hits give low values): 0.967
- normalized growth (locus YPR106W, strain ISR1, hits give low values): 0.958
- normalized growth (locus YPR111W, strain DBF20, hits give low values): 0.952
- normalized growth (strain NNK1, hits give low values): 0.967
- normalized growth (strain TSCII, hits give low values): 0.969

SMILES: NNC(=O)c1ccccc1O
- normalized growth [1]: 0.986
- normalized growth [2]: 0.975
- normalized growth (locus YDL134C, strain PPH21, hits give low values): 0.988
- normalized growth [3]: 0.892
- normalized growth [4]: 0.965
- normalized growth [5]: 1.01
- normalized growth [6]: 0.989
- normalized growth [7]: 1.03
- normalized growth [8]: 0.99
- normalized growth [9]: 0.96
- normalized growth [10]: 1.02
- normalized growth [11]: 0.983
- normalized growth [12]: 0.958
- normalized growth [13]: 1
- normalized growth [14]: 0.962
- normalized growth [15]: 0.975
- normalized growth [16]: 0.963
- normalized growth [17]: 0.996
- normalized growth [18]: 1.01
- normalized growth [19]: 1.01
- normalized growth [20]: 0.976
- normalized growth [21]: 1.01
- normalized growth [22]: 1.01
- normalized growth [23]: 0.916
- normalized growth [24]: 1.11
- normalized growth [25]: 0.956
